Gal4-VP16 FLuc – VP16 counterscreen qHTS for inhibitors of ROR gamma transcriptional activity. Drosophila S2 Gal4-VP16 UAS-luciferase, luminescence, 20 h. Potency, µM (top dose mostly 53.6 µM), without a hit: at the top dose activity, negative = inhibition, usual class: inhibitors. 310,000 tested, 3.5% active. AID 2546, 2010;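 also: Gal4-VP16 expression switched on by copper sulfate through the metallothionein promoter; % is scaled to controls: 0 for no effect and ±100 for the full control effect; nearly all actives have a fitted effect of over 50% in size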
ATXN viability – Viability Counterscreen for Primary qHTS for Inhibitors of ATXN expression. S2 cells (HEK-293 line with an ATXN2-luciferase reporter) viability, CellTiter-Fluor protease fluorescence, 24 h. Potency, µM (series often up to 56.7 µM), most hits filed as cytotoxic. 400,000 tested, 0.49% active. AID 651635, 2014; also: nearly all actives have a fitted effect of over 40% in size
HepG2 tox – qHTS for Inhibitors of TGF-b: Cytotox Counterscreen. HepG2 CAGA-GFP viability, ATP luminescence, 18 h. Potency, µM (doses to about 46.1 µM), for inactives: at the top dose activity change, negative = cytotoxicity, most hits filed as cytotoxic. 410,000 tested, 0.76% active. AID 588856, 2011
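CellTiter-Glo luminescence gave cytotoxicity after 18 hours at 37 degrees C. The cells were HepG2 CAGA-GFP in 1% FBS DMEM, stimulated with 500 pg/mL TGF-beta after compound addition. %Activity was normalised to no-cell wells (complete cell-killing) and DMSO (no toxicity), and curves were fitted and classified.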
RORgamma inh – qHTS for inhibitors of ROR gamma transcriptional activity; Nuclear receptor ROR-gamma (Mus musculus), P51450; Drosophila S2 Gal4-RORgamma UAS-luciferase reporter, 20 h; Potency, µM (titrated, usually from 53.6 µM), for inactives: top-dose activity change, negative = inhibition, most hits filed as inhibitors; 310,000 tested, 5.4% active; also: % is scaled to controls: 0 for no effect and ±100 for the full control effect; nearly all actives have a fitted effect of over 60% in size
Target sequence (P51450 whole entry, looked up, the tested form may be a part): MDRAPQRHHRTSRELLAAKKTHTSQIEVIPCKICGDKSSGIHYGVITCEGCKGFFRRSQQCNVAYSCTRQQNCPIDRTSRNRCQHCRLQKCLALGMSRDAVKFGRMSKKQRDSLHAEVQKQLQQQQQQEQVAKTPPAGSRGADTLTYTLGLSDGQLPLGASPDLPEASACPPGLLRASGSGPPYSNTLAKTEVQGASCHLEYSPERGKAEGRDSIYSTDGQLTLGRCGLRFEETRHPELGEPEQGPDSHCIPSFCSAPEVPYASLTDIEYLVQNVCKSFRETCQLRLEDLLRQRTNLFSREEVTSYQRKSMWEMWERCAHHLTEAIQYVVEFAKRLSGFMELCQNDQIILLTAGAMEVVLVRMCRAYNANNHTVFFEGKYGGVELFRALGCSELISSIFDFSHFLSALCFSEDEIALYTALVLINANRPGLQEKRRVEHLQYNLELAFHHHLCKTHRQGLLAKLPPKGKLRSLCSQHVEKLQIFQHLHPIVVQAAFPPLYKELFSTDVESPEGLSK
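Stable Schneider cell line, Gal4 DNA-binding domain fused to ROR gamma, UAS-luciferase. Cmpd 1 hr RT → CuSO4 700 uM final → 20 hr RT → luciferase reagent 10 min → luminescence.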
ATXN2 expr inh – Primary qHTS for Inhibitors of ATXN expression; 360,000 tested, 0.72% active; HEK-293 ATXN2-luciferase reporter, luminescence, 24 h; Potency, µM (series often up to 57 µM), for inactives: at the highest dose activity change, negative = inhibition, most hits filed as inhibitors; also: % is scaled to controls: 0 for no effect and ±100 for the full control effect; nearly all actives have a fitted effect of over 55% in size
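qHTS (up to 57 uM final) was run with 24 h compound exposure of reporter cells at 37 °C. Each well was multiplexed: SteadyGlo luminescence measured ATXN2-luciferase expression after a fluorogenic Gly-Phe-AFC viability readout (25 uM final).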
TGFb inhibitor – qHTS for Inhibitors of TGF-b; 410,000 tested, 1.2% active; HepG2 CAGA-GFP TGF-b/SMAD3 reporter, GFP fluorescence, 18 h; TGF-beta stimulated, 500 pg/mL final; AID 588855, 2011; Potency, µM (doses to about 46.1 µM), without a hit: top-dose activity, negative = inhibition, usual class: inhibitors; also: % is scaled to controls: 0 for no effect and ±100 for the full control effect; nearly all actives have a fitted effect of over 65% in size
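Inhibition was scored as loss of TGF-beta-induced (500 pg/mL final, 18 hours, 37 degrees C) GFP in HEPG2 cells carrying a CAGA-GFP reporter, in DMEM with 1% FBS. Well GFP was summed per cell; Activity was normalised to unstimulated and stimulated DMSO wells, then concentration-response fitting.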
Active calls of the source: *; [ ] = remark or other dose. An excerpt weighted towards active compounds, which were near 6.3% of everything screened. Calls follow the shape of the dose curve; as a rule, active = well fitted curve in the direction sought with a large enough effect; inconclusive = small, poorly fitted or top-dose-only effect, or another doubt; inactive = no such curve, though single readings can be large; an effect the other way counts as inactive or inconclusive. Potency is read from the fitted curve at half-maximal effect.

How did Cc1onc(-c2ccccc2)c1C(=O)N/N=C/C=C/c1ccccc1 do in these assays?
Gal4-VP16 FLuc: 3.2µM*; ATXN viability: inactive; HepG2 tox: -36%; RORgamma inh: 2.2µM*; ATXN2 expr inh: -13%; TGFb inhibitor: -8%

What do the screens show for `COc1ccc(/C=N/NC(=O)c2ccc(N(C)S(=O)(=O)c3ccccc3)cc2)c(OC)c1`?
Gal4-VP16 FLuc: -5%; ATXN viability: inactive; HepG2 tox: -61%; RORgamma inh: 10µM*; TGFb inhibitor: 0%

How did O=S(=O)(c1ccccc1)N1CCN(c2cc(-c3ccccc3)nc3ncnn23)CC1 do in these assays?
Gal4-VP16 FLuc: 5.6µM*; ATXN viability: inactive; HepG2 tox: -11%; RORgamma inh: inconclusive; ATXN2 expr inh: -24%; TGFb inhibitor: -9%

How did COc1ccc(CCNC(=S)NCCc2ccc(OC)c(OC)c2)cc1OC do in these assays?
Gal4-VP16 FLuc: -4%; ATXN viability: inconclusive; HepG2 tox: 0%; RORgamma inh: -25%; ATXN2 expr inh: -18%; TGFb inhibitor: -11%

Results for O=C(NNC(=S)Nc1ccccc1Cl)C1CC1 ?
Gal4-VP16 FLuc: inconclusive; ATXN viability: inactive; HepG2 tox: 11%; RORgamma inh: 11µM*; ATXN2 expr inh: 0%; TGFb inhibitor: 33%

What do the screens show for `COc1ccc(NC(=O)CSc2nnc(-c3cccc(O)c3)o2)cc1`?
Gal4-VP16 FLuc: -12%; ATXN viability: inactive; HepG2 tox: 0%; RORgamma inh: -35%; ATXN2 expr inh: 57%; TGFb inhibitor: -5%

What do the screens show for `O=C(NNC(=S)NC(=O)c1ccccc1[N+](=O)[O-])c1ccc(Cl)cc1Cl`?
Gal4-VP16 FLuc: -1%; ATXN viability: inactive; HepG2 tox: 5%; RORgamma inh: 5.6µM*; ATXN2 expr inh: -3%; TGFb inhibitor: 10%

How did CCc1ccccc1NC(=O)Cn1c(-c2nonc2N)nc2ccccc21 do in these assays?
HepG2 tox: -1%; TGFb inhibitor: -22%

Results for O=C1CCC[C@@H]2[C@@H](Cc3ccccc3)[C@@H](Nc3ccccc3)C[C@@H]3CCN1[C@@H]32 ?
HepG2 tox: -8%; TGFb inhibitor: inconclusive

Results for N#CCCN(Cc1ccccc1)C(C(=O)NC1CCCCC1)c1ccnc2ccccc12 (stereo not drawn) ?
ATXN viability: inconclusive; HepG2 tox: -13%; ATXN2 expr inh: 1%; TGFb inhibitor: inconclusive

Results for COc1cc(/C=C2\SC(=S)N(NC(=O)c3ccc(O)cc3)C2=O)ccc1O ?
Gal4-VP16 FLuc: inconclusive; HepG2 tox: -4%; RORgamma inh: 11µM*; ATXN2 expr inh: 20%; TGFb inhibitor: 36%

What do the screens show for `COc1cc(/C=N/n2cnnc2)ccc1OC(=O)c1cccnc1`?
Gal4-VP16 FLuc: 11µM*; ATXN viability: inactive; HepG2 tox: -8%; RORgamma inh: inconclusive; ATXN2 expr inh: -5%; TGFb inhibitor: 1%

What do the screens show for `CC1CN(CCC(=O)NCc2ccc3ncccc3c2)Cc2cc(Cl)ccc2O1` (stereo not drawn)?
ATXN viability: inactive

What do the screens show for `Cc1ccc2[nH]c3c(N4CCc5ccccc5C4)ncnc3c2c1`?
Gal4-VP16 FLuc: 3.2µM*; ATXN viability: inconclusive; HepG2 tox: -51%; RORgamma inh: inconclusive; ATXN2 expr inh: -26%; TGFb inhibitor: inconclusive

What do the screens show for `Cc1c(Cl)cccc1NC(=S)N1CCN(Cc2ccccc2)CC1`?
Gal4-VP16 FLuc: inconclusive; HepG2 tox: -20%; RORgamma inh: 10µM*; TGFb inhibitor: -24%
